Out of some 310,000 compounds screened, about 14,000 (4.5%) showed an effect of 50% or more. Effects have a minus sign here. Shown is part of a subset that was picked to be rich in strong results.
biological target: human ether-à-go-go-related gene (hERG) potassium channel (human, UniProt Q12809); assay: primary screen, population patch clamp on CHO cells stably expressing hERG; higher = less effect of the substance
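Also: peak tail current of the secondary pulse compared with the same well before compound.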

human ether-à-go-go-related gene (hERG) potassium channel, sequence (Q12809 whole entry, looked up): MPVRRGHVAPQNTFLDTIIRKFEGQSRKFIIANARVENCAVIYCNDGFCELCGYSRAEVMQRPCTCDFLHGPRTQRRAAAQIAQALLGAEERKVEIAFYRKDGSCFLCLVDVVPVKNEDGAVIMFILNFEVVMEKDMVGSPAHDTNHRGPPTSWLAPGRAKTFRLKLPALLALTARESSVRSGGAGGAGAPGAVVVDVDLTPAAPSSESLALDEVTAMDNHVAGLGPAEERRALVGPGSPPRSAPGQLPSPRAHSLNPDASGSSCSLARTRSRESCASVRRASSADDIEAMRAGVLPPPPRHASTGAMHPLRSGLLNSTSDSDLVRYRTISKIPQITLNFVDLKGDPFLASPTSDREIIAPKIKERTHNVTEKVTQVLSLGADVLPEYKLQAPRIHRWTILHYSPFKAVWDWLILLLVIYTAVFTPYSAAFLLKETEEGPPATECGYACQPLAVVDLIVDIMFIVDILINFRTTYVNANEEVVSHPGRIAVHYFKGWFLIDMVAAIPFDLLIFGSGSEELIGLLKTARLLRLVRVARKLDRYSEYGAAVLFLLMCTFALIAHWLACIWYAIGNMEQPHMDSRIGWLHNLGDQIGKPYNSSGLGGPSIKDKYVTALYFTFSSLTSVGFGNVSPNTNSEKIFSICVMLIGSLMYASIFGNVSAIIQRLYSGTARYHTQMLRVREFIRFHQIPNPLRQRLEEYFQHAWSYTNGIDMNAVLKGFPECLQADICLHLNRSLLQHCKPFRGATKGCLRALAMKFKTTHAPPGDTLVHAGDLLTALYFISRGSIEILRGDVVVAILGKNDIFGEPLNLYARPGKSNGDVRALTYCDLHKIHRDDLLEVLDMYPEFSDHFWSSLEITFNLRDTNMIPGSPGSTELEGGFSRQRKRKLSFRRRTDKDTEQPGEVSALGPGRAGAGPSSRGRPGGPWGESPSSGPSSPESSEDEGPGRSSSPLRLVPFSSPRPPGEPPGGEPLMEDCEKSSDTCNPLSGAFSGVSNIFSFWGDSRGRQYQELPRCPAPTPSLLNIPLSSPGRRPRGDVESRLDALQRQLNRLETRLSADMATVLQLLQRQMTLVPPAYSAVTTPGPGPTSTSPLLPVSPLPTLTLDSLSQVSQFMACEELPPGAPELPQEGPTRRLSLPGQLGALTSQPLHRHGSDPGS

SMILES | hERG current change (%, negative = inhibition) at 10uM [%]
O=C1C=C(c2ccccc2)CC(/C=C/c2ccccc2)C1 (stereo not drawn) | -2.91
O=C(COc1ccccc1)N1CCN(c2ccc([N+](=O)[O-])c(N3CCCCC3)c2)CC1 | -13.6
Cn1c(Cl)c(/C=N/OC(=O)c2ccc(Cl)cc2)c2ccccc21 | -5.13
Cc1ccccc1NC(=O)NCCCN1CCN(C2CCCCC2)CC1 | -9.26
CCN(Cc1cc2ccccc2[nH]c1=O)C(=O)c1cccc([N+](=O)[O-])c1 | -21.8
Fc1ccc(OCCCCCN2CCCC2)cc1 | 4.62
COc1ccc(Cc2nc3ccc(C(=O)NCCCSC)cc3o2)cc1OC | 0.503
CC(=O)Nc1ccccc1C(F)(F)F | 21.2
COc1ccc(CCC(=O)Nc2ncc(C)s2)cc1OC | 16.2
CCN1C(=O)/C(=C2/C=Cc3cc(C)ccc3N2CC)N(C)C1=S | -54.8
CCC(=O)NC(c1cccs1)c1cc(Cl)c2cccnc2c1O (stereo not drawn) | -2.87
Nc1nc(CCl)nc(Nc2ccccc2)n1 | 20.7
Cc1ccc(C(=O)NCc2ccco2)cc1S(=O)(=O)Nc1cccc(C)c1C | -32.2
C/C(=N\NC(=O)c1cccc(S(=O)(=O)N2CCCC2)c1)c1ccc(C)cc1 | -50.4
O=C(COc1ccccc1-c1ccccc1)NN=C1CCCC1 | -6.03
O=C(Nc1cccc(-c2nnc(-c3ccccc3)o2)c1)C1CCCO1 (stereo not drawn) | -66.5
CCOc1ccc(N2CC(C(=O)N3CCCC3)CC2=O)cc1 (stereo not drawn) | -4.65
O=C(CN1CCN(S(=O)(=O)N2CCCCCC2)CC1)Nc1ccc(Br)cc1 | -74.3
CCCCn1c(NC(=O)c2ccc(Br)o2)c(S(=O)(=O)c2ccccc2)c2nc3ccccc3nc21 | -0.885
CCc1nn(CC(=O)NCCCc2ccccc2)c(=O)c2cc3cc(F)ccc3n12 | 1.58
COc1ccc(C(=O)N/C(=C/c2ccc(Cl)cc2)C(=O)Nc2ccc(C(=O)O)cc2)cc1 | 11.4
Cc1cccc2c1-c1sc(C(=O)NCCCN3CCC(C)CC3)cc1CO2 | -77.6
COc1cccc(C(=O)NCC(C)(C)SCc2ccc(F)cc2)c1 | -28.2
CCOC(=O)N1CCN(c2ccc(C(=O)c3ccccc3)cc2F)CC1 | -50.8
N=c1c(-c2nc3ccccc3[nH]2)cc(C(=O)c2ccco2)nn1-c1ccccc1 | -59.5
CCOC(=O)N1CCN(Cc2nc3cc(NC(=O)c4ccco4)ccc3n2C)CC1 | -26.5
O=C(Nc1ccccc1Cl)C1(c2ccccc2)CC1(Cl)Cl (stereo not drawn) | -0.213

From paper PMC4336329 (PLoS ONE, 2015)
